Columns and labels:
Details in all cases: mESC; 2uM; 72 h treatment, harvest day 5
[1] = compound: O=C1Cc2c([nH]c3ccc(Br)cc23)-c2ccccc2N1 [Kenpaullone]; assay: fraction of microhomology deletions among edited reads; higher = more MH deletions
[2] = compound: O=c1c(-c2ccc(O)cc2)coc2cc(O)cc(O)c12 [Genistein]; assay: as above
[3] = compound: O=c1cc(N2CCOCC2)oc2c(-c3ccc4c(c3)OCCO4)csc12; assay: as above
[4] = compound: S=c1[nH]cnc2nc[nH]c12 [Mercaptopurine (6-MP)]; assay: as above
[5] = compound: S=c1nc[nH]c2nc[nH]c12 [6-Mercaptopurine (6-MP) Monohydrate]; assay: as above
[6] = compound: CC(=O)O/N=C1\C(=O)N(Cc2cc(Cl)ccc2Cl)c2ccc(Cl)cc21; assay: fraction of 1-bp insertions among edited reads; higher = more 1-bp insertion outcomes
[7] = compound: CC(C)(C#N)c1ccc(N2C(=O)OCc3cnc4ccc(-c5cnc6ccccc6c5)cc4c32)cc1; assay: as above
[8] = compound: CCCCOc1c(C(=O)c2c(F)cc(C)cc2F)c[nH]c2nncc1-2; assay: as above
[9] = compound: CCN1CCN(CC(=O)Nc2ccc(-c3cccc4c(=O)cc(N5CCOCC5)oc34)c3sc4ccccc4c23)CC1; assay: as above
[10] = compound: CCc1c2c(nc3ccc(OC(=O)N4CCC(N5CCCCC5)CC4)cc13)-c1cc3c(c(=O)n1C2)COC(=O)[C@]3(O)CC [Irinotecan HCl Trihydrate]; assay: as above

Target	fraction of microhomology deletions among edited reads [1]	fraction of microhomology deletions among edited reads [2]	fraction of microhomology deletions among edited reads [3]	fraction of microhomology deletions among edited reads [4]	fraction of microhomology deletions among edited reads [5]	fraction of 1-bp insertions among edited reads [6]	fraction of 1-bp insertions among edited reads [7]	fraction of 1-bp insertions among edited reads [8]	fraction of 1-bp insertions among edited reads [9]	fraction of 1-bp insertions among edited reads [10]
5.0 (DMSO control at this site: 1-bp insertion 0.214, MH deletion 0.567, edited 0.105) CGCTGACCCGAGACCTACGCGAACCGAAATCGGCGACCGGTGCGCAAGCAGGGCTGGCGTC	0.523	0.604	0.61	0.507	0.498	0.204	0.198	0.226	0.0634	0.239
45.0 (DMSO control at this site: 1-bp insertion 0.017, MH deletion 0.666, edited 0.101) TTACACAGCATGAACTGCTAGGTGATGATGTCAGATTCGGTTTTACTAACTTCTCCAAAAA	0.561	0.601	0.67	0.614	0.557	0.0284	0.0222	0.0249	0.016	0.0413
35.0 (DMSO control at this site: 1-bp insertion 0.01, MH deletion 0.72, edited 0.098) CCACTTTTAGAGAGGGTGAAAATCATCAGTTATCATCAGGGCAACAAATTGCTTTCTCCTA	0.683	0.77	0.809	0.684	0.657	0.0261	0.0309	0.00887	0.0214	0.0184
44.0 (DMSO control at this site: 1-bp insertion 0.181, MH deletion 0.512, edited 0.123) ACACATACCTTCTTCGAGGCAGCCAGCATGATGAGACAGGTCTCCCACAAACACATCGTGT	0.473	0.525	0.537	0.499	0.523	0.159	0.185	0.221	0.0636	0.21
34.0 (DMSO control at this site: 1-bp insertion 0.184, MH deletion 0.385, edited 0.103) ATTATAGGACCCTGAGGGAGCAGAGATGTGGGAATGGGGGCCGAGCCAATTGTGATGTAAG	0.473	0.534	0.476	0.424		0.157	0.154	0.172	0.0647	0.184
33.0 (DMSO control at this site: 1-bp insertion 0.008, MH deletion 0.771, edited 0.112) CATTAAGAGCAGCTGCCGGCCCCCAAGTGGACAGAGCTGGCCCTGCTGATTCAACAGTGCA	0.726	0.732	0.737	0.699	0.692	0.0218	0.021	0.0356	0.018	0.0322
22.0 (DMSO control at this site: 1-bp insertion 0.573, MH deletion 0.229, edited 0.045) CTGATGGTTGAAGGATTTAGCCGGGGTCCTAGACGCCGGGGTCCTAGACGAAAGGGCCACG	0.116	0.139	0.146	0.107	0.155	0.62	0.564	0.613	0.302	0.604
27.0 CCAGAATTAGAACATATCATCTGGACCCTTTTCCATCTGGACCCTTTTCCAGCACACCCTG	0.0808	0.0896	0.137	0.197	0.147	0.107	0.141	0.138		0.178
26.0 (DMSO control at this site: 1-bp insertion 0.518, MH deletion 0.262, edited 0.026) AGGGCGCGCCCCACGCACTCTGCGGCAAGTCCCTCTGCGGCAAGTCCTCGGCCCGGAAGAC	0.244	0.296	0.338	0.311	0.297	0.507	0.45	0.513	0.131	0.466
18.0 (DMSO control at this site: 1-bp insertion 0.114, MH deletion 0.789, edited 0.094) GCGCAAGTGCATAAGTTTTTCTTAAGGCGTGCCTTTAAGGCGTGCCTTTGTCGGTCCTGGA	0.759	0.797	0.833	0.734	0.733	0.0913	0.0901	0.103	0.0252	0.109
30.0 (DMSO control at this site: 1-bp insertion 0.074, MH deletion 0.67, edited 0.142) GAGCTGGCATGAGTATTTGTGCCACATGGCTCCCACATGGCTCCACATGCAAGTTTGAAAC	0.628	0.697	0.745	0.6	0.57	0.0901	0.0675	0.059	0.036	0.0999
19.0 (DMSO control at this site: 1-bp insertion 0.121, MH deletion 0.101, edited 0.057) TCTGCAGGGGTCGGAACCCGGGGGCTAGGGCTATCCCGGGGGCTAGGGCTATTAGCGAACC	0.221	0.186	0.125	0.238	0.163	0.111	0.0907	0.0994	0.0438	0.0969
28.0 (DMSO control at this site: 1-bp insertion 0.035, MH deletion 0.77, edited 0.142) TGGTTCTTCCTTTGTAGAGAGTGTTCATCTGGGAATCTGGGACTTGGATGAGACAATCATT	0.736	0.784	0.818	0.718	0.693	0.0335	0.0355	0.0391	0.0168	0.0322
47.0 (DMSO control at this site: 1-bp insertion 0.095, MH deletion 0.585, edited 0.118) GAGTGGTCCCGAGCCAGGAACTGTGTGTGTTGCAGGGGGGCAGTAACTCCCCAACTCCCTC	0.486	0.508	0.554	0.46	0.401	0.0999	0.09	0.121	0.0733	0.118
38.0 (DMSO control at this site: 1-bp insertion 0.063, MH deletion 0.487, edited 0.17) GGGCTGGGTGCTAAAATGAGGAGCTCCAAGAAGACTGAGGTGAACCTGGAGGCCCCTGAGC	0.414	0.462	0.476	0.474	0.468	0.0549	0.0615	0.0554	0.0485	0.0536
0.0 (DMSO control at this site: 1-bp insertion 0.463, MH deletion 0.339, edited 0.14) AGGATTACCGAGACCTACGCGAACCGAAATCGCTGTCCGGTGCGCAAGCAGGGCTGGCGTC	0.22	0.34	0.384	0.288	0.282	0.437	0.497	0.504	0.175	0.456
16.0 (DMSO control at this site: 1-bp insertion 0.172, MH deletion 0.29, edited 0.05) CGGACTGCACACATGGGTAGGATCGTGCACGCGAGGTAGGATCGTGCACGCGAAGTTATTC	0.327	0.305	0.257	0.314	0.294	0.169	0.15	0.138	0.0987	0.184
25.0 (DMSO control at this site: 1-bp insertion 0.017, MH deletion 0.774, edited 0.143) GGGCCTGAATGGTGTGGACATCTACTCGCTGGTGAGCTGGTGACTGAAAACATTCAGTGGC	0.739	0.773	0.772	0.71	0.694	0.0158	0.0262	0.017	0.0169	0.0204
